TWEAK-Fn14 inh – inhibitors of TWEAK-Fn14 signaling, primary screen, luciferase reporter cells, uHTS; actives 2% (n = 360,000); TWEAK-stimulated Fn14 reporter cells, luciferase luminescence, 8 h; inhibition, % at 10 µM; AID 1159606, 2016; in the data active = inhibition above about 50%
LMP1 NFkB inh – EBV LMP1-driven NF-kappaB luciferase reporter inhibitors, primary screen, cell-based, luminescence, single point; LMP1-induced NF-kappaB luciferase reporter cells; inhibition, % at 12.5 µM; actives 0.69% (n = 350,000); AID 504558, 2011; in the data active = inhibition above about 41%;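 note: 0% = neutral control wells and 100% = reference inhibitor control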
TROY signal inh – inhibitors of TROY-driven NF-kB signaling, primary screen, Q293 LMP1-TROYcd cells, NF-kB luciferase, uHTS; Q293 LMP1-TROYcd NF-kB luciferase reporter, 4 h; inhibition, % at 10 µM; actives 0.98% (n = 360,000); AID 1347056, 2019;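 active = compounds whose plate-normalised and pattern-corrected inhibition of the luciferase reporter signal at the single screening dose is 50% or more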
LGR2 antag – inhibitors of bursicon-induced LGR2 CRE-luciferase signal, primary screen, cell-based, HEK293, CRE-luciferase reporter, bursicon stimulation | Drosophila bursicon receptor LGR2 (rickets) | bursicon-stimulated, 4 h | inhibition, % at 9.99 µM | actives 0.35% (n = 380,000) | AID 720647, 2013;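 active = drop in luminescence signal, shown as inhibition above about 50% in the replicate tests, limit read from the data, passing the limit was not always enough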;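 note: agonist challenge used bursicon conditioned medium at about half maximal strength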
EWS-Fli block – EWS/Fli-driven NR0B1 reporter inhibitors, primary screen, A673 cells, NR0B1 luciferase, luminescence, MLPCN library; viability-normalised; inhibition, % at 12.6 µM; actives 0.67% (n = 350,000); AID 651661, 2012;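 active = mean inhibition of at least 50% after viability correction, with every replicate also passing that limit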;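 note: firefly luciferase signal divided by Alamar Blue viability fluorescence both relative to DMSO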
Starred values were filed as active, the others as inactive; ? = inconclusive; · = no result given. A selection: hits, their analogues and other compounds. The true share with any hit is near 2.5%.

SMILES | TWEAK-Fn14 inh | LMP1 NFkB inh | TROY signal inh | LGR2 antag | EWS-Fli block
Cc1ccc(S(=O)(=O)CCc2nnc(NC(=O)c3cnccn3)s2)cc1 | -6 | 20 | -19 | · | ·
S=c1[nH]ncn1/N=C/c1ccccc1 | 17 | -2 | 8 | · | ·
O=C(CCl)Nc1cc(SCC(O)CO)cc([N+](=O)[O-])c1 (configuration not stated) | 10 | 25 | -4 | 73* | 47
CC(O)CNc1ncnc2nc[nH]c12 (configuration not stated) | 4 | -5 | 6 | · | ·
COc1cc(NC(=O)Cn2nc(C(F)(F)F)c3c2CCCC3)cc(OC)c1OC | 66* | 8 | · | · | ·
COc1ccc2cc3c(N)nn(C(=O)c4ccccc4[N+](=O)[O-])c3nc2c1 | 82* | 63* | 29 | · | -16
O=C(C[C@@H]1CC[C@@H]2[C@H](COC[C@@H](O)CN2C(=O)Nc2ccc(C(F)(F)F)cc2)O1)NCCc1ccncc1 | · | · | · | 7 | -5
O=C1CCCCC1Sc1nnc(-c2ccc3c(c2)OCO3)o1 (configuration not stated) | 104* | 56* | 87* | · | 30
N#Cc1cc2c(nc1SCC(=O)N1CCCCC1)CCCCC2 | 41 | -7 | 56* | · | ·
C[C@H](CO)N1C[C@H](C)[C@H](CN(C)C(=O)Nc2ccccc2)Oc2ccc(NC(=O)C3CCCCC3)cc2C1=O | · | · | · | -13 | -11
NC(=O)CSc1nnc2sc3ccccc3n12 | 85* | 1 | · | · | ·
C[C@H]1CN([C@@H](C)CO)C(=O)c2cccc(NC(=O)Nc3ccc(F)cc3)c2O[C@@H]1CN(C)C | · | · | · | 5 | -7
Cc1ccc(NC(=O)CSc2ncnc3ccccc23)cc1S(=O)(=O)N1CCOCC1 | 71* | 13 | 53* | 27 | 4
O=Cc1cn(CCC(=O)O)nc1-c1cccc(Br)c1 | 6 | -7 | 6 | · | -2
O=C1C(=O)N(CCN2CCOCC2)C(c2ccccn2)/C1=C(/O)c1ccccc1 (configuration not stated) | 63* | 4 | 1 | · | ·
COc1ccc(/C=C/C(=O)c2ccc(NC3=NCCCS3)cc2)cc1OC | 72* | 12 | 29 | -8 | 6
O=C(CCl)Nc1ccc(-c2ccccc2)cc1 | 32 | 11 | -42 | · | 64*
CC(OC(=O)C1CCCCC1)c1nc2ccccc2[nH]1 (configuration not stated) | 59* | 13 | -7 | 4 | 7
Cc1ccc(C(=O)NCC#N)cc1 | 10 | 1 | 10 | 3 | -3
CCCCSc1nc(C)cc(SCC(=O)N/N=C/c2cccc(OC)c2O)n1 | 103* | 15 | · | ? | ·
CC(C)(C)c1ccc(-c2noc(CCC(=O)NCC3CCCO3)n2)cc1 (configuration not stated) | 26 | 42* | -4 | 6 | ·
C[C@@H]1CN([C@@H](C)CO)C(=O)CCCn2cc(nn2)CO[C@@H]1CN(C)Cc1ccc(O)cc1 | · | · | · | -2 | 0
Cc1ccsc1/C=N/NC(=O)Cc1ccc(Cl)cc1 | 90* | -4 | -1 | -9 | -7
CSc1nnc(NC(=O)c2nc(S(=O)(=O)Cc3ccccc3)ncc2Cl)s1 | 98* | 8 | 26 | -16 | ·
CC(C)c1ccc2[nH]c(O)c(N=NC(=O)c3cccc(S(=O)(=O)N4CCCCC4)c3)c2c1 | 55* | -4 | 27 | 21 | ·
SMILES | TWEAK-Fn14 inh | LMP1 NFkB inh | TROY signal inh | LGR2 antag | EWS-Fli block
O=[N+]([O-])c1ccc(N2CCN(Cc3ccccc3)CC2)c2c1no[n+]2[O-] | 39 | -43 | -15 | 102* | 49
C[C@H](O)C#Cc1ccc([C@@H]2[C@H]3CN(S(=O)(=O)Cc4ccccc4)CCCCN3[C@H]2CO)cc1 | · | · | · | 5 | -2
CC1N(C)c2cc(NC(=O)c3ccco3)ccc2C1(C)C (configuration not stated) | 49 | -8 | 53* | 28 | -23
O=C(Nc1ccc2c(c1)OCO2)N1C[C@@H]2N[C@H](C1)C2c1ccc(-c2ccccc2)cc1 (some centres not stated) | · | · | · | 14 | -7
O=C(Nc1ccc(Cl)cc1)Nc1csc([N+](=O)[O-])c1 | 67* | · | 41 | 0 | -2
C[C@@H]1CCCCO[C@H](CN(C)Cc2ccc(Cl)c(Cl)c2)[C@@H](C)CN([C@H](C)CO)C(=O)c2cc(NC(=O)Nc3cccc4ccccc34)ccc2O1 | · | · | · | -4 | 6
COc1ccc2c3c(n(C)c2c1)[C@@H](CO)N(C(=O)CC1CC1)CC31CCN(C(=O)C2CC2)CC1 | · | · | · | 10 | -8
O=C(Nc1ccccc1)N1CC(=O)N2[C@H](CO)[C@H](c3ccc(C#CC4CC4)cc3)[C@H]2C1 | · | · | · | 1 | -1
CCc1nc(NCCc2ccccn2)c2nnn(Cc3ccccc3F)c2n1 | 14 | 1 | 5 | · | ·
O=C(Nc1ccccc1)c1cc2ccccc2c(=O)s1 | 58* | -14 | -49 | -36 | ·
O=C(Nc1ccc(Cl)cc1Cl)NC1CCN(S(=O)(=O)c2ccc(F)cc2)CC1 | -16 | -7 | 52* | -3 | -138
COc1ccc(OC)c(-c2cnc(OC(C)(C)C)nc2OC(C)(C)C)c1 | 1 | 2 | 1 | 24 | 71*
C[C@@H]1CN([C@H](C)CO)S(=O)(=O)c2ccc(C3=CCCCC3)cc2O[C@@H]1CN(C)C(=O)C1CCCCC1 | · | · | · | 18 | 11
O=C(N/N=C/c1c(O)ccc2ccccc12)Nc1ccccc1 | · | · | · | -16 | 4
O=C(/C=C/c1ccc([N+](=O)[O-])cc1)NCc1ccccn1 | 3 | 4 | -4 | 3 | ·
O=c1c2ccccc2nc(/C=C/c2ccc(Br)cc2)n1CCO | -30 | · | -17 | -29 | -10
CN(C)C(=O)c1cccc(-c2ccc3c(c2)[C@@H]2[C@@H](CCN2C(=O)c2ccccc2F)[C@@H](CO)N3)c1 | · | · | · | 12 | 8
Cc1ccc(Sc2c(C=O)c3ccccc3n2C)cc1 | 69* | 19 | 52* | · | ·
C[C@H](CO)N1C[C@H](C)[C@@H](CN(C)S(=O)(=O)c2ccc(Cl)cc2)Oc2ccc(NC(=O)Cc3cn(C)c4ccccc34)cc2C1=O | · | · | · | · | 9
Oc1cccc2ccc(Nc3ccccn3)nc12 | -11 | 75* | 0 | · | ·
CC(=O)Nc1cc(-c2cccc(F)c2)cn2c(-c3ccc(F)cc3)cnc12 | -16 | · | -4 | 7 | -4
COc1ccc2c3c([nH]c2c1)[C@@H](CO)N(C(=O)Nc1ccc(F)cc1)CC31CCN(Cc2cc(F)ccc2F)CC1 | · | · | · | 6 | 32
COCCN1CSC(=S)N(Cc2ccco2)C1 | -7 | 45* | 12 | -40 | ·

Screens as filed in PubChem.
